Measurements published in the supplement of paper PMC12024529.

The compounds below were run on HEK293 WT BDD-FVIII-Gluc (assay: secreted FVIII-Gluc luciferase Z-score vs DMSO control; higher = more FVIII-Gluc secretion). Details: 5 µM.
Protocol: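 Natural plant-compound library (480 compounds, ST catalogue IDs) screened on HEK293 cells stably expressing WT BDD-FVIII-Gaussia luciferase fusion at 5 µM. Secreted Gluc activity in the medium is given as a Z-score relative to DMSO controls.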

Row | SMILES | secreted FVIII-Gluc luciferase Z-score
1 | COc1cc2c(c(OC)c1OC)-c1ccc(OC)c(=O)cc1C(NC(C)=O)CC2 (stereo not given) | -6.65
2 | C[C@@H]1OC(=O)[C@H]2C[C@H]3CCCC[C@@H]3[C@@H](/C=C/[C@@H]3CCC[C@@H](C)N3C)[C@@H]12 | -0.126
3 | COc1cc2c(cc1OC)-c1c(O)c(OC)cc3c1[C@H](C2)N(C)CC3 | 0.65
4 | COc1cc2c(cc1OC)C13CCN4CC5=CCOC6CC(=O)N2C1C6C5CC43 (stereo not given) | 0.159
5 | C[C@H]1CCC/C=C/C2C[C@H](O)C[C@H]2[C@H](O)/C=C/C(=O)O1 (stereo not given in full) | -4.99
6 | CC12C(=O)OC(=O)C1(C)C1CCC2O1 (stereo not given) | -4.31
7 | CN(C)Cc1c[nH]c2ccccc12 | 0.161
8 | CN1CC[C@@]2(C)c3cc(O)ccc3N(C)[C@@H]12 | -0.624
9 | COc1ccc2c3c([nH]c2c1)C(C)=NCC3 | -2.05
10 | C[C@@H]1C[C@@H]([C@H](O)CC2CC(=O)NC(=O)C2)C(=O)[C@@H](C)C1 | -7.2
11 | CN(C)[C@@H]1C(=O)C(C(N)=O)=C(O)[C@@]2(O)C(=O)C3=C(O)c4c(O)cccc4[C@@](C)(O)[C@H]3[C@H](O)[C@@H]12 | 0.919
12 | Oc1ccc(CC2NCCc3cc(O)c(O)cc32)cc1O (stereo not given) | 0.392
13 | CCC1CN2CCC1CC2C(O)c1ccnc2ccc(OC)cc12 (stereo not given) | -0.168
14 | NCC(O)c1cccc(O)c1 (stereo not given) | 0.434
15 | CC[C@@H](CO)NC(=O)[C@@H]1C=C2c3cccc4[nH]cc(c34)C[C@H]2N(C)C1 | 0.791
16 | C[C@]12CC[C@H](O)C[C@@H]1CC[C@@H]1[C@@H]2CC[C@]2(C)C(=O)CC[C@@H]12 | 0.049
17 | COC1=CC2C3Cc4ccc(OC)c(O)c4C2(CCN3C)CC1=O (stereo not given) | -0.0187
18 | CCN1C[C@]2(C)CC[C@H](O)[C@@]34C5C[C@@H]6[C@@H](OC)C[C@@](O)(C5[C@H]6O)[C@@H](CC23)C14 (stereo not given in full) | 0.562
19 | CC1=C2C3OC(=O)C(C)C3CC[C@@]2(C)C=CC1=O (stereo not given in full) | 0.0932
20 | CN[C@H]1CCc2cc(OC)c(OC)c(OC)c2-c2ccc(OC)c(=O)cc21 | -3.62

Row | SMILES | secreted FVIII-Gluc luciferase Z-score
21 | CN1C[C@H](C(=O)N[C@]2(C)O[C@@]3(O)[C@@H]4CCCN4C(=O)[C@H](Cc4ccccc4)N3C2=O)C[C@@H]2c3cccc4[nH]cc(c34)C[C@H]21 | 0.0715
22 | CCC1CN2CCc3cc(OC)c(OC)cc3[C@@H]2C[C@@H]1C[C@H]1NCCc2cc(OC)c(OC)cc21 (stereo not given in full) | -3.94
23 | CCC1(O)C(=O)OCc2c1cc1n(c2=O)Cc2cc3ccccc3nc2-1 (stereo not given) | -3.23
24 | C/C=C/c1ccc2c(c1)OCO2 | 0.131
25 | CN1CCc2cc3c(cc2[C@H]1[C@H]1OC(=O)c2c1ccc1c2OCO1)OCO3 | 0.159
26 | CCCCCC[C@H]1C(=O)O[C@H](C)[C@H](NC(=O)c2cccc(NC=O)c2O)C(=O)O[C@@H](C)[C@@H]1OC(=O)CC(C)C | -3.29
27 | COc1ccc(CC2c3cc(OC)c(OC)cc3CCN2C)cc1OC (stereo not given) | -1.36
28 | COc1ccc2c(c1O)-c1c(OC)c(OC)cc3c1[C@H](C2)N(C)CC3 | 0.32
29 | COc1cc2c(c(OC)c1OC)-c1ccc(O)c(=O)cc1[C@@H](NC(C)=O)CC2 | 0.222
30 | COc1cc2c(cc1O)C[C@H]1c3c(cc(OC)c(O)c3-2)CCN1C | 0.61
31 | COc1cc2c(cc1OC)-c1c(OC)c(OC)c(CO)c3c1C(C2)N(C)CC3 (stereo not given) | -0.0378
32 | COc1cc2c(cc1O)-c1c(O)c(OC)cc3c1[C@H](C2)N(C)CC3 | 0.6
33 | CCCCc1ccc(C(=O)O)nc1 | 0.032
34 | CCC12CCCN3CCC4(c5ccc(OC)c(O)c5N(C(C)=O)C4CC1)C32 (stereo not given) | 0.655
35 | CC(C)(O)[C@@H]1[C@H]2OC(=O)[C@@H]1[C@]1(O)C[C@H]3O[C@]34C(=O)O[C@H]2[C@]14C | -0.634
36 | C=CCCN1C[C@@H]2C[C@@H](C1)c1cccc(=O)n1C2 | -0.00507
37 | NCCc1c[nH]c2ccc(O)cc12 | 0.752
38 | CN(C)[C@@H]1C(=O)C(C(N)=O)=C(O)[C@@]2(O)C(=O)C3=C(O)c4c(O)cccc4[C@@](C)(O)[C@H]3C[C@@H]12 | 0.496
39 | C=C(C)[C@H]1Cc2c(ccc3c2O[C@@H]2COc4cc(OC)c(OC)cc4[C@@H]2C3=O)O1 | -5.82
40 | CC[C@H]1C2C[C@H]3[C@@H]4N(C)c5ccccc5[C@]45C[C@@H](C2[C@H]5O)N3[C@@H]1O (stereo not given in full) | 0.504
